Only some compounds are listed: those with a hit (about 12% of all), similar ones and a draw of the others.
Sfp inh: blocks B. subtilis Sfp PPTase activity | hit rate 3.5% among 310,000 | Q9F4F7 | Biochemical Sfp PPTase activity, qHTS | AID 1490 | Potency, µM, for inactives: largest response in the series, negative = inhibition, hits mostly inhibitors;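 also: the enzyme is Sfp with the accession as filed and its product quenches rhodamine fluorescence; 0% = enzyme reaction without inhibitor and -100% = no enzyme wells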
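Step 1, compound plus 15 nM Sfp-PPTase, 15 min, room temperature. Step 2, add rhodamine-CoA (5 uM) and BHQ-2-YbbR (12.5 uM). Step 3, read 525/598 nm fluorescence at 0 and 30 min.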
JMJD2A Tudor: inhibitors of human JMJD2A Tudor domain; O75164; AlphaScreen JMJD2A-Tudor / H3K4me3 peptide binding; Potency, µM (highest dose often 114 µM), for the others: top-dose activity change, negative = inhibition, most hits filed as inhibitors; hit rate 4.4% among 390,000; also: % is scaled to controls: 0 for no effect and ±100 for the full control effect; nearly all actives have a fitted effect of over 50% in size
HP1b chromo inh: blocks HP1-beta chromodomain binding to methylated histone tails. AlphaScreen HP1-beta / biotin-H3K9me3 peptide binding. Potency, µM (highest dose often 114 µM), inactives show at the highest dose activity change, negative = inhibition, hits mostly inhibitors. hit rate 0.56% among 390,000; also: nearly all actives have a fitted effect of over 70% in size
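Compound inhibition of the preformed complex between 50 nM HP1-beta and 50 nM biotinylated H3K9me3 peptide was read by AlphaScreen. Buffer was PBS pH 7.4 with 0.01% Tween-20. Incubations ran 30 min at room temperature, with 10 ug/mL donor/acceptor beads.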
PLK1 PBD inh: PLK1 (human) polo-box domain binding inhibition | AID 720504 | hit rate 2.8% among 360,000 | Potency, µM, for inactives: max response, negative = inhibition, usual class: inhibitors | Plk1 PBD binding of FITC phosphopeptide, fluorescence polarization; also: series mostly up to about 57 µM; % is scaled to controls: 0 for no effect and ±100 for the full control effect; nearly all actives have a fitted effect of over 65% in size
G9a block: inhibitors of human histone lysine methyltransferase G9a. Q96KQ7. G9a H3K9 monomethylation, AlphaScreen, 2 h. Potency, µM (doses to about 102 µM), for inactives: at the top dose activity, negative = inhibition, actives largely listed as inhibitors. hit rate 8.8% among 350,000; also: % is scaled to controls: 0 for no effect and ±100 for the full control effect; nearly all actives have a fitted effect of over 75% in size
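Step 1: enzyme (final 20 nM) with compound, 15 min RT. Step 2: substrate peptide 500 nM and SAM 20 uM, 2 h RT. Step 3: anti-H3K9me1 antibody and AlphaScreen beads, 10 min, then plate read.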
BAZ2B block: blocks human BAZ2B | Potency, µM (series often up to 114 µM), inactives show at the top dose activity change, negative = inhibition, most hits filed as inhibitors | Q9UIF8 | hit rate 4.4% among 360,000 | AlphaScreen BAZ2B-H3K14Ac peptide displacement; also: % is scaled to controls: 0 for no effect and ±100 for the full control effect; nearly all actives have a fitted effect of over 60% in size
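AlphaScreen displacement: compounds (up to 110uM) incubated 30 min at room temperature with a preformed 50 nM BAZ2B/50 nM biotinylated H3K14Ac peptide complex in PBS pH 7.4 with Tween-20. Donor and acceptor beads at 10 ug/mL final added, 20 min light-protected before reading.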
* = called active by the depositor; ? = inconclusive; / = no result given; [ ] = another dose, or the depositor's remark. Calls follow the shape of the dose curve; as a rule, active = well fitted curve in the direction sought with a large enough effect; inconclusive = small, poorly fitted or top-dose-only effect, or another doubt; inactive = no such curve, though single readings can be large; an effect the other way counts as inactive or inconclusive. Potency is read from the fitted curve at half-maximal effect.

SMILES	Sfp inh	JMJD2A Tudor	HP1b chromo inh	PLK1 PBD inh	G9a block	BAZ2B block
COc1ccc(S(=O)(=O)N2CCN(S(=O)(=O)c3ccc(OC)cc3)CC2)cc1	/	-16.4%	/	/	13.1%[12.7 µM]	-3.3%
Cc1cccc(N2CCN(Cc3ccc(Br)o3)CC2)c1C	-13.8%	28.2µM*	-25.7%	-6.1%	25.1µM*	?
Cc1cc(OCc2cc(C(=O)NCCN3CCCCC3CO)no2)cc(C)c1Cl (stereo not given)	-15.5%	-24.7%	10.1%	-0.2%	57.2%	0.6%
COc1cccc(C2C(C#N)=C(NC(=O)CCc3ccccc3)Oc3ccc4ccccc4c32)c1 (stereo not given)	/	-24.0%	/	/	/	/
COC(=O)N/N=C/c1cc([N+](=O)[O-])cc(Br)c1O	20.5%	-22.9%	26.4%	-8.8%	4.2%[59 µM]	-29.6%
CCOc1cc(C(=S)N2CCC(O)CC2)ccc1OS(=O)(=O)c1ccc(Br)cc1	?	?	?	?	8.91µM*	?
CC(=O)Nc1nonc1-c1nnc(SCC(=O)Nc2cc(C)cc(C)c2)n1C	/	0.3%	37.7%	/	0.3%[59 µM]	1.0%
COc1ccc(Cl)cc1NC(=S)NCCc1ccc(F)cc1	-4.7%	-3.8%	43.0%	-13.5%	2.4%	-26.5%
O=C(NN1C(=O)/C(=C\c2ccc(O)c([N+](=O)[O-])c2)SC1=S)c1ccccc1Cl	-3.6%	56.2µM*	-31.9%	-16.2%	3.98µM*	39.8µM*
Cc1ccc(NCc2nnc(SCC(=O)NCc3ccco3)n2CC2CCCO2)cc1Cl (stereo not given)	-11.4%	79.4µM*	-22.1%	?	?	-38.7%
O=C(NNc1ccccc1)Nc1ccccc1F	5.6%	-13.4%	3.9%	-13.3%	50.1µM*	?
COc1ccnc(Oc2ccc(C)cc2C)c1C#N	-0.7%	0.0%	73.0%	-0.6%	-10.2%[59 µM]	0.0%
COC(=O)c1ccccc1NC(=O)COC(=O)c1ccc(C)c(NC(=O)c2ccco2)c1	7.8%	-17.0%	34.8%	2.1%	22.1%	22.7%
Cc1ccc(C)c(NS(=O)(=O)c2ccc3[nH]c(=O)oc3c2)c1	3.7%	-27.8%	-9.8%	-13.9%	44.7µM*	79.4µM*
COc1ccc(C(=O)NCC(=O)N/N=C/c2ccco2)cc1OC	6.1%	-8.2%	28.5%	-9.3%	70.8µM*	-7.9%
CC(=O)NC(CC(=O)NC1CCCCCC1)c1ccccc1 (stereo not given)	10.5%	-11.3%	19.5%	-4.4%	?	3.1%
O=C(CSc1nc(-c2ccccc2)nn1C(=O)c1ccccc1)Nc1cccc([N+](=O)[O-])c1	-0.1%	?	-1.0%	?	/	56.2µM*
CC1=C(C(=O)N2CCOCC2)C(c2c(C)cc(C)cc2C)NC(=S)N1 (stereo not given)	-2.9%	-11.9%	31.2%	-17.3%	-43.6%	-0.8%
O=C(Cn1c(SCc2cccc(F)c2)nc2cccnc21)Nc1ccc(F)c(Cl)c1	/	-3.3%	18.4%	/	-8.0%[59 µM]	-1.2%
COC(=O)C1C(=O)C2=C(CC1C)NC(=O)CC2c1cccc(C)c1 (stereo not given)	9.9%	-17.8%[11.4 µM]	-9.7%	26.7µM*	0.2%	7.8%
COc1cc(C(=S)N2CCOCC2)cc(OC)c1OS(=O)(=O)c1ccc(NC(C)=O)cc1	2.7%	-17.9%	19.2%	-1.8%	-30.5%[59 µM]	-6.2%
O=C(NC(=S)Nc1cnc2ccccc2c1)c1ccccc1	56.2µM*	-12.7%	38.3%	-10.4%	?	-37.9%
CC1CCCC(C)N1S(=O)(=O)c1ccc(NC(=O)CNCC2CCCO2)cc1 (stereo not given)	-2.0%	17.8µM*	5.9%	-1.1%	8.91µM*	56.2µM*
O=C(CO/N=C/c1cccc([N+](=O)[O-])c1)Nc1ccc2ccccc2c1	?	-25.7%	5.7%	-2.3%	0.891µM*	?
O=c1[nH]c2ccccc2nc1Cc1ccc([N+](=O)[O-])cc1	8.8%	-4.5%	29.0%	-22.2%	50.1µM*	-1.4%
SMILES	Sfp inh	JMJD2A Tudor	HP1b chromo inh	PLK1 PBD inh	G9a block	BAZ2B block
CSCCC1NC2(C(=O)Nc3c2ccc(Cl)c3C)[C@@H]2C(=O)N(C3CCCC3)C(=O)[C@H]12 (stereo not given in full)	-2.0%	?	-16.1%	-11.8%	?	?
Nc1nc2cc(S(=O)(=O)NC3=NCCCCC3)ccc2s1	?	-22.1%	30.1%	21.2µM*	-21.2%[12.7 µM]	-21.2%
O=C(COC(=O)C1C2CC3OC(=O)C1C3C2)Nc1ccc(F)cc1 (stereo not given)	10.2%	-7.5%	53.0%	-1.4%	-5.8%	-14.6%
COC(=O)c1ccc(C(NC(=O)OCc2ccccc2)/C(I)=C/[C@@H](C)C(=O)Nc2ccccc2)cc1 (stereo not given in full)	23.2%	/	/	/	/	/
CC1=C(C(=O)N2CCOCC2)C(c2ccc(Cl)cc2)NC(=S)N1 (stereo not given)	-7.1%	-6.2%	48.7%	-19.3%	70.8µM*	21.6%
O=C(NNc1ccccn1)C(c1ccccc1)c1ccccc1	8.4%	-13.8%	8.8%	-3.4%	2.0%	-23.0%
COC(=O)C1SCC2C(=O)N(Cc3ccc(Cl)cc3)CC(=O)N21 (stereo not given)	8.9%	0.0%[57.1 µM]	51.1%	-6.5%	-15.9%	-2.2%
Cc1ccc(S(=O)(=O)N2C(c3ccc(Cl)c(Cl)c3)CC=C(C(=O)O)C2c2ccc(Cl)cc2)cc1 (stereo not given)	/	/	/	26.7µM*	/	/
COc1cc(C(=O)NNC(=O)c2nn(C)c(=O)c3ccccc23)cc(OC)c1OC	/	?	28.2%	1.1%	/	/
ON(CCc1ccccn1)CCc1ccccn1	/	14.1µM*	-6.1%	-12.8%	/	/
COc1cccc(-c2nnc(NC(=O)CCS(=O)(=O)c3ccc(C)cc3)o2)c1	/	-23.0%	28.7%	-2.7%	7.0%	-30.5%
C[C@H](CO)N1C[C@H](C)[C@@H](CN(C)Cc2ccccc2)Oc2c(NC(=O)C3CC3)cccc2C1=O	/	-9.7%	15.8%	-7.5%	/	/
CCN(CC)c1nc2ccccc2nc1C(C#N)C(=O)NCCc1ccccc1 (stereo not given)	-10.2%	0.0%	56.7%	13.4µM*	?	2.6%
CC(C)C(CCNCc1ccccn1)c1ccc(Cl)cc1 (stereo not given)	-13.7%	20µM*	11.4%	?	?	50.1µM*
S=c1[nH]nc(C(c2ccccc2)C2CCCCC2)o1 (stereo not given)	7.2%	-11.4%	-13.3%	?	44.7µM*	-28.8%
Cc1ccc(NC(=O)Cn2sc3nc(C)cc(C)c3c2=O)c(Cl)c1	2.82µM*	1.58µM*	?	1.5µM*	0.355µM*	44.7µM*
NS(=O)(=O)c1cccc(NC(=O)COC(=O)CCN2C(=O)c3ccccc3C2=O)c1	/	1.0%	31.8%	-2.4%	-4.7%[59 µM]	-5.0%
COC(=O)C[C@H]1C=C[C@H](NC(=O)Nc2ccccc2OC)[C@@H](CO)O1	/	/	/	-7.4%	/	/
Cc1ccccc1-c1nn(-c2ccc(F)cc2F)cc1CNCCN(C)C	-6.8%	?	10.2%	-5.6%	-4.6%[59 µM]	?

Source: PubChem
